Hit rate of the full screen: of about 53,000 sequences, about 3,700 (7%) were called active. Many of the other results were omitted from the sample, so actives are more common in it than they were. A number with no mark means an inactive call.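 The calls were made as follows: active = gene knockdowns whose robust z-score for IL-1 alpha signal is at least 2 or at most -2, so actives lie on both sides; inactive = the rest.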
Test: Components of the Cytosolic LPS Sensing Pathway: Gene Identification via Genome-wide siRNA Screen;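 also: robust z of the log signal after scaling to non-targeting control siRNA wells of the plate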
Details: RAW264.7 macrophages, IL-1a HTRF, actives lie on both sides, screened at 100 nM (by protocol), cells primed 5 h with Pam3CSK4 first
Outline: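 Read-out: IL-1a HTRF on supernatant, divided by plate negative-control median ×100, log-transformed and converted to robust z-score. Cells were RAW264.7 given 100 nM siRNA, Pam3CSK4-primed 5 hours, then LipidA-transfected 24 hour.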
With GCCCUUAUGGACGAAAUUUTT against Ang2 the z-score was 0.0523.
With GGAUGUAACUGAAAGAGAATT against Fam133b the z-score was -1.11.
With GGCAACCAUAGACGAUGAATT against Rerg the z-score was -2.38 (active).
Work on GCUCUCACACCCUUAUGUATT against Nptn yielded a z-score of -1.45.
With GGACAUAGAGAACAUCAUCTT against Cabp7 the z-score was 4.02 (active).
Work on GGUUGACACUCUGAGGGAATT against Pld2 yielded a z-score of -0.175.
With GCAAGCUAAUGAGCUACAATT against Samd9l the z-score was -0.107.
GCUGCUUGCUGACCUCCUATT against Olfr522 gave a z-score of 0.358.
GGGCACCACAGAAAGGAAUTT against Olfr376 showed a z-score of -0.525.
“GGGUCCAAAAGAAAAGUGUTT against Zc2hc1c” gave a z-score of 0.784.
In the case of GGAGCUACCUCUGGAUACATT against Tmem269, the z-score is reported as 1.28.
Work on GGAAUAUCAGAAUACCAUCTT against Cnpy4 yielded a z-score of 0.89.
Sequence “GGAACUUACACAUUUGUUCTT against Tnfsf13b” has a z-score of -1.11.
GCCUAACCUGGUAUCCCAGTT against Zfp92 gave a z-score of -1.03.
In the case of CGGACACAUUGACUGAAUATT against Adgrl1, the z-score is reported as -1.45.
Work on GCUCUGAAAUGUCUCUCCATT against H2-D1 yielded a z-score of -0.613.
For CGCAGAAAGAGCAUCAGAUTT against Atg9a, the z-score was -2.42 (active).
GGAACAUUUCUGGAUUGUUTT against Muc1 gave a z-score of -0.503.
For CCUCCAUUGAUACUCAAGUTT against Pycr1, the z-score was 0.0219.
With CGACCACACAGGGAUAUACTT against Sectm1a the z-score was -0.169.
Sequence CGGGAACAUAUCAGACUAATT against Mcm3ap has a z-score of -0.844.
For GCUGGGUCCACAUGAAUCATT against Sucnr1, the z-score was 2.7 (active).
In the case of GCUUACUAAUGCGGAUUACTT against 5330438D12Rik, the z-score is reported as -2.41 (active).
Sequence “GGAUUUCUUCCAGAAGAUGTT against Grhpr” has a z-score of -1.54.
Work on GGCCAUAUGUCAAGAAGUUTT against Svs4 yielded a z-score of -1.24.
In the case of GGCUACAAGGAGAAGUUUGTT against Traf3, the z-score is reported as 2.02 (active).
In the case of UGCAAUCCGGAUCAAACGUTT against Cebpb, the z-score is reported as -2.03 (active).
CGUUGGAUCUUGAUAAAACTT against Lpar2 gave a z-score of 0.179.
GGCAAAGAGAUUGACAUUGTT against Kif2c gave a z-score of -0.991.
With GGAGAAGAUUUUCUGUAUCTT against Atp13a5 the z-score was 0.545.
In the case of CGUGAAGGAAACUUUUCAGTT against Prmt9, the z-score is reported as -1.45.
Sequence CGACAAUGCCAUCGAUUCGTT against Sdc3 has a z-score of 0.0399.
For CCCUAAGAGUCACCAAAAUTT against Nos2, the z-score was -2.19 (active).
Sequence GGCUCAGAUCUUUGACUACTT against Pnp has a z-score of -0.232.
In the case of GGUGUUGAACAAGUGCGACTT against Tescl, the z-score is reported as -0.987.
In the case of GGAGUAUGCUGUCAAAAUCTT against Mknk1, the z-score is reported as 0.259.
CCUGAAAUGCUAAGACUACTT against Gm5142 gave a z-score of 1.15.
Sequence CGUGGUGCCUUUGAAUCUGTT against 9530056K15Rik has a z-score of 1.2.
GCAUUAUACCUGUCAAGUUTT against Klk1b1 gave a z-score of 0.608.
CCUGAGACUGCAUCUUUUCTT against Slc10a7 gave a z-score of -0.693.
GCGAUUGAGCAGUGAAUAATT against Fam216b showed a z-score of 1.06.
In the case of “GUGGAUACGUGGGAAAGUCTT against Nmnat1”, the z-score is reported as 0.0316.
CCUAAUCCUGAUAAUUCCATT against Niban2 gave a z-score of -1.54.
For GGGAUACUACUUUCUAACATT against Rspo3, the z-score was 1.29.
For GGGAGGUGUCUUUACGUCUTT against Neto1, the z-score was -0.773.
Work on GCUCCAGCUUGCACUCUUGTT against Trp53i13 yielded a z-score of 1.36.
Work on CAUAUUCCUUGCAUUACAATT against Taok3 yielded a z-score of 0.929.
For GGUUUAUACUCAUAACCUGTT against Kifbp, the z-score was 2.03 (active).
For GCUGGUCUAUGUGGAAAGGTT against Brap, the z-score was 2.32 (active).
Sequence GCAUCUCAGCUCUGAUUUATT against Fgfbp3 has a z-score of 0.758.
With GGAAAUCAGAGAAUACUUCTT against Mfsd14b the z-score was 2.04 (active).
For GGGACAAUUCAGGAUGGAGTT against Ift88, the z-score was 0.0559.
With GGAGAAUUGUUUUUACCAGTT against Bbox1 the z-score was 0.13.
For GCCGGGAGAAAUAAAUGGUTT against Mif, the z-score was -0.654.
With GGAGCUGAUAGGACUGAUGTT against Snap47 the z-score was 2.16 (active).
In the case of GGUAGAAUACGUGUUCCUGTT against Cacna1f, the z-score is reported as 2.79 (active).
In the case of GGAAAAUCACUUCAUUCACTT against Ltk, the z-score is reported as 0.893.
In the case of GGACCAGCUGAAGAUGGGATT against Pced1b, the z-score is reported as -1.1.
Work on CCUGUUACCCUAUAUUUUGTT against Vmn1r82 yielded a z-score of -1.02.
For GGAUAAGAAGAUGAGGCAGTT against Mns1, the z-score was -0.0977.
GGUGUAAUUGGGAAAAUUCTT against Inpp5f showed a z-score of -1.17.
For GCAGAAAAGGUCUACGUGCTT against Azgp1, the z-score was 1.8.
Work on GCUCUAGGCCAGAUGUUACTT against Slc13a3 yielded a z-score of -0.476.
GCAGUUGAUGAUAAUGUGATT against Pot1b showed a z-score of -0.0269.
In the case of GGAUCUGAAGGUGAUGUCATT against H2-Q10, the z-score is reported as -2.72 (active).
With GGAAAAUGCUGUCCAGUGGTT against Rdh11 the z-score was -0.858.
GCUACGUUUUUUACCUCCATT against Bak1 gave a z-score of 0.0106.
GGCUUUAGCAGAUGAGCGATT against Sptbn4 showed a z-score of -0.0568.
Sequence GGUGGUUUUCAUGUUUCCCTT against Olfr574 has a z-score of -1.48.
Sequence GCAGAGGGACAGUCUACAUTT against Rorc has a z-score of -0.534.
GCAAUGCAAAAGAUGCCCUTT against Chchd7 showed a z-score of 0.0804.
With GGGAAGUGACAUAUUCUCGTT against Brf2 the z-score was -0.277.
In the case of GGCAACAACAUACCUAAUATT against Rmdn1, the z-score is reported as -0.756.
With “GGAGAAGCUGCUGGCAGAATT against Trub1” the z-score was -1.15.
GGGAAACUCGAGAUGUGCATT against Ankmy2 showed a z-score of 0.944.
In the case of GGGCAAUUCUAUCAAAGAGTT against Gps1, the z-score is reported as -2.14 (active).
With GGACAGUGUCUAGAUAUUGTT against Fbln5 the z-score was -1.18.
With CCCUCCUCAGUAUUGUACUTT against Dtx2 the z-score was 2.51 (active).
Work on GAUGUUUCAGAACAUUCUUTT against Cadps yielded a z-score of 0.436.
In the case of GGGAUUGCAUGGUUAAACUTT against Nfam1, the z-score is reported as -0.901.
With GGUGUCCAUGCUAGCUGUATT against Best2 the z-score was 2.97 (active).
GGAAGAAUCCUCCAUGGAGTT against Mrpl24 gave a z-score of 1.35.
With GGGAAACUCUCAGAUGAAGTT against Sh2d7 the z-score was -1.9.
For CCCGGAAACAACACAUUGCTT against Tyrobp, the z-score was 2.88 (active).
GCAAGAAGGGACACAGUUUTT against Plk1 showed a z-score of 0.276.
With GGCUUUGACCCGAAAAGAATT against Tut4 the z-score was -0.0161.
In the case of GGUGCUGCUAUUCCUGCACTT against Gpam, the z-score is reported as -2.03 (active).
Sequence GGAGAAUGGAAAGUAUGGGTT against D1Pas1 has a z-score of -1.99.
For CCUUGUCCCUUUACCUCAATT against Plk5, the z-score was -1.39.
GGAAAGGUAAUGCAUCACATT against Rev3l showed a z-score of -1.68.
For GGACUUACUGACAAGAAACTT against Pcdhgb8, the z-score was -0.52.
Sequence GGGCUUUGUUUCCAAGUUGTT against Muc15 has a z-score of -0.285.
With GGGAAAGAGUUUUACAAACTT against Ttc22 the z-score was 2.74 (active).
GGCUAUUGUUGGUAGAACUTT against Dek showed a z-score of 0.441.
In the case of GCCCAAAGGUCAAGGAUAUTT against Rptn, the z-score is reported as -0.036.
Sequence GGUUUAGCAUCGUCCUAUATT against Crmp1 has a z-score of -0.495.
Sequence CCUCAAAUGGCCACACACUTT against Kcnj11 has a z-score of -1.27.
CCUUGAGAAAGCUCCAGUUTT against Cldn9 showed a z-score of 0.0773.
GGGUAUCAACCACUUUUUUTT against Serping1 gave a z-score of 2.
For GCGACAACUGUGAUAUACCTT against Liph, the z-score was -0.485.
In the case of GGUUCUGAACACAUUUCCATT against Cyp2d13, the z-score is reported as -1.07.
In the case of GGUGGAUAUUGAUAUCAAGTT against Fga, the z-score is reported as 3.31 (active).
GGGUGUACAGAGGAUCCGATT against Atp2a3 showed a z-score of 0.187.
Work on GCCCUAGUGUCUGAAAAAATT against Sfrp5 yielded a z-score of 0.864.
With GAACAACAACAGACAAGUGTT against Cxcl12 the z-score was -0.65.
Sequence GGACAUUAGGAAAUUAGAUTT against Ppp3cc has a z-score of -0.404.
In the case of GCACUAUGGGUGUCAUGGUTT against Mon1a, the z-score is reported as -3.1 (active).
GCCCAUAGUAUAAAAUACCTT against Dzip1 showed a z-score of 1.06.
